Here are results for 40 compounds from PubChem BioAssay (Tox21).

Inconclusive results are not listed. Where a call stands in place of a potency, no number is given. The source made the active and inactive calls. Calls follow the shape of the dose curve; as a rule, active = well fitted curve in the direction sought with a large enough effect in the repeat runs; inconclusive = weak or mixed curves; inactive = no such curve, though single readings can be large; an effect the other way counts as inactive or inconclusive.

A short description of one experiment: A CellTox Green Cytotoxicity Assay to monitor cytotoxicity in HepG2 cells - 40 hour (AID 1224879). Also: nearly all actives have a fitted effect of over 40% in size. Also: potency is read from the fitted curve at half-maximal effect. The following applies: CellTox Green fluorescence; series mostly up to 76.8 µM. In a few lines:
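HepG2 cells were seeded together with the CellTox Green dye at 600 cells/well, left 5 h at 37 C/5% CO2, then given compounds in DMSO. Fluorescence from dye bound to dead-cell DNA was read repeatedly over 40 h of treatment at 37 C.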
`CCC(OC(C)=O)C(CC(C)NC)(c1ccccc1)c1ccccc1` (stereo not given): the Potency is 55.4 µM (active).
The same measure, in the same setting: next, `CCC(C)c1cccc(C(C)CC)c1O` (stereo not given): 19.5 µM (active); `Oc1ccc2[nH]cc(CCCCN3CC=C(c4ccccc4)CC3)c2c1`: 23.9 µM (active); `CC1CN1` (stereo not given): “inactive”.
On to `C[C@]12CC[C@H]3[C@@H](CCC4=CC(=O)CC[C@@H]43)[C@@H]1CC[C@@H]2OC(=O)CCc1ccco1`, for which the Potency result was “inactive”.
The same measure, in the same setting: next, `O.O.O.O.O.O.O.O=S(=O)([O-])[O-].[Co+2]`: “inactive”; `CC(C)N(C(=O)CCl)c1ccccc1`: 43.6 µM (active); `CCCCCCC[CH2][Sn]([Cl])([Cl])[CH2]CCCCCCC`: “inactive”.
As for `Cc1c([N+](=O)[O-])cc2c(c1[N+](=O)[O-])C(C)(C)CC2(C)C`, the Potency result was “inactive”.
Turning to `COP(=S)(NC(C)C)Oc1ccc(C)cc1[N+](=O)[O-]` (stereo not given), the Potency result is “inactive”.
With `CCCCCCCc1ccc(O)cc1`, the Potency was 21.9 µM (active).
`COC(=O)N(OC)c1ccccc1COc1ccn(-c2ccc(Cl)cc2)n1`: the Potency entry is “inactive”.
Turning to `O=[N+]([O-])c1ccc(Cl)c(Cl)c1Cl`, the Potency entry is “inactive”.
Same read-out and setting: next, `CO/N=C(/C1=NOCCO1)c1ccccc1Oc1ncnc(Oc2ccccc2Cl)c1F`: “inactive”; `CN1CCc2cc3c(cc2C1O)OCO3` (stereo not given): “inactive”; `ClC(Cl)C(Cl)(Cl)Cl`: “inactive”.

Another experiment can be described thus: qHTS RealTime-Glo MT Cell Viability Assay in HEK293 cells - 0 hour (AID 1224880). Also: top concentration of the series differs between compounds; nearly all actives have a fitted effect of over 45% in size. The following applies: RealTime-Glo luminescence; series mostly up to 76.8 µM. An outline of the steps:
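HEK293 cells mixed with RealTime-Glo reagents (NanoLuc plus cell-permeant prosubstrate) at 600 cells/well, preincubated 5 h at 37 C/5% CO2, then given 23 nL compound in DMSO. Nonlytic luminescence from viable cells was read at 0, 8, 16, 24, 32 and 40 h.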
(In general: qHTS replaces the single test concentration by a dilution series.)
Consider `CCC[CH2][Sn]([CH2]CCC)([O]C(C)=O)[O]C(C)=O`, for which the Potency entry was “inactive”.
Regarding `[F][Sn]([c]1ccccc1)([c]1ccccc1)[c]1ccccc1`, the Potency entry is “inactive”.
As to `CC(=O)[O-].CC(=O)[O-].O.O.[Zn+2]`, the Potency entry is “inactive”.
For `CO/N=C(\C(=O)OC)c1ccccc1CO/N=C(\C)c1cccc(C(F)(F)F)c1`, the Potency result is “inactive”.
Same read-out and setting: next, `CNC(=O)/C=C(\C)OP(=O)(OC)OC`: “inactive”.
Regarding `Nc1nc(N)c(N)c(N)n1`, the Potency result is “inactive”.
Consider `Nc1ccccc1-c1ccccc1`, for which the Potency result is “inactive”.
For the compound `O.O.O.O=C([O-])[C@H]([O-])[C@@H]([O-])C(=O)[O-].O=C([O-])[C@H]([O-])[C@@H]([O-])C(=O)[O-].[K+].[K+].[Sb+3].[Sb+3]`, the Potency entry is “inactive”.
In the case of `O=S(=O)(NS(=O)(=O)C(F)(F)F)C(F)(F)F`, the Potency result is “inactive”.
On the same count and under the same terms, next, `O=C(NC(=O)c1ccccc1Cl)Nc1ccc(OC(F)(F)F)cc1`: “inactive”.
Same read-out and setting: next, `CCC(C)Nc1c([N+](=O)[O-])cc(C(C)(C)C)cc1[N+](=O)[O-]` (stereo not given): “inactive”; `O=C(N[C@H]1N=C(c2ccccc2F)c2cccc3c2N(CC3)C1=O)c1cc2ccccc2[nH]1`: “inactive”; `c1ccc2nc(N3CCNCC3)ccc2c1`: “inactive”.
As to `C[C@H]1[C@H](c2ccc(Cl)cc2)SC(=O)N1C(=O)NC1CCCCC1`, the Potency result is “inactive”.
`CC(C)(C)c1ccc(OP(=O)(Oc2ccccc2)Oc2ccccc2)cc1`: the Potency result is “inactive”.
As for `Clc1ccc(C(c2ccc(Cl)cc2)C(Cl)Cl)cc1`, the Potency result was “inactive”.
`CC1=C2C[C@H]3[C@@H](CC=C4C[C@@H](O)CC[C@@]43C)[C@@H]2CC[C@]12O[C@@H]1C[C@H](C)CN[C@H]1[C@H]2C`: the Potency entry was “inactive”.
On the same count and under the same terms, the value for `Oc1cccc(Cl)c1Cl` was “inactive”; that for `Cc1c([N+](=O)[O-])c(C)c([N+](=O)[O-])c(C(C)(C)C)c1[N+](=O)[O-]` was “inactive”; that for `CCOC(=O)Cc1ccccc1` was “inactive”.
For `CCC(C)c1cccc(C(C)CC)c1O` (stereo not given), the Potency entry is “inactive”.
Still for that read-out and setting: next, `Nc1ccc(N=Nc2ccccc2)cc1`: “inactive”; `Oc1ccc2[nH]cc(CCCCN3CC=C(c4ccccc4)CC3)c2c1`: “inactive”.
Same read-out and setting: the value for `CC1CN1` (stereo not given) was “inactive”.
On to `CC(=O)[O][Sn]([c]1ccccc1)([c]1ccccc1)[c]1ccccc1`, for which the Potency entry was “inactive”.
For `C[C@]12CC[C@H]3[C@@H](CCC4=CC(=O)CC[C@@H]43)[C@@H]1CC[C@@H]2OC(=O)CCc1ccco1`, the Potency result was “inactive”.
Turning to `O.O.O.O.O.O.O.O=S(=O)([O-])[O-].[Co+2]`, the Potency result was “inactive”.
Same read-out and setting: the value for `CC(C)N(C(=O)CCl)c1ccccc1` was “inactive”; that for `O=[N+]([O-])C(Br)Br` was “inactive”.
As to `CCCCCCC[CH2][Sn]([Cl])([Cl])[CH2]CCCCCCC`, the Potency entry was “inactive”.
On to `S=C=NCCc1ccccc1`, for which the Potency entry was “inactive”.
The same measure, in the same setting: next, `Cc1c([N+](=O)[O-])cc2c(c1[N+](=O)[O-])C(C)(C)CC2(C)C`: “inactive”; `COP(=S)(NC(C)C)Oc1ccc(C)cc1[N+](=O)[O-]` (stereo not given): “inactive”.
On the same count and under the same terms, next, `CCCCCCCc1ccc(O)cc1`: “inactive”.
As to `COC(=O)N(OC)c1ccccc1COc1ccn(-c2ccc(Cl)cc2)n1`, the Potency entry is “inactive”.
For `O=[N+]([O-])c1ccc(Cl)c(Cl)c1Cl`, the Potency result was “inactive”.
Still for that read-out and setting: next, `CO/N=C(/C1=NOCCO1)c1ccccc1Oc1ncnc(Oc2ccccc2Cl)c1F`: “inactive”; `CN1CCc2cc3c(cc2C1O)OCO3` (stereo not given): “inactive”.
Same read-out and setting: the value for `ClC(Cl)C(Cl)(Cl)Cl` was “inactive”.
